Pf growth 96h = P. falciparum growth inhibition at 96 hours; P. falciparum luciferase reporter growth, 96 h; Potency, µM (highest dose often 28.7 µM), inactives show at the highest dose activity change, negative = inhibition, hits mostly inhibitors; actives 6.9% (n = 320,000); AID 504834; note: % is set by controls: 0 for no effect and ±100 for the full control effect
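Parasite growth measured via integrated firefly luciferase reporter in P. falciparum. Infected erythrocytes at 2% hematocrit, 0.05% parasitemia final were treated 96 hours at 37 C under 5% CO2, and luminescence was read.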
SARS PLP yeast = blocks SARS-CoV papain-like protease in a yeast assay. Potency, µM (titrated, usually from 32.9 µM), without a hit: at the highest dose activity, positive = growth rescue, most hits filed as activators. S. cerevisiae expressing SARS-CoV PLpro, growth rescue. actives 0.19% (n = 330,000); calls by dose curve; note: 0% is about no effect; nearly all actives have a fitted effect of over 55% in size
Pf growth 48h = P. falciparum growth inhibition at 48 hours (one generation) | P. falciparum luciferase growth in erythrocytes, 48 h | Potency, µM (series often up to 28.7 µM), for inactives: top-dose activity change, negative = inhibition, usual class: inhibitors | actives 5.9% (n = 310,000); note: % is set by controls: 0 for no effect and ±100 for the full control effect
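In quantitative HTS format, infected erythrocytes bearing luciferase-reporter parasites were treated for a single generation at 37 C. Luminescence after adding detection reagent served as the growth measure.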
Sm TGR block = inhibitors of Schistosoma mansoni thioredoxin glutathione reductase; Potency, µM (series often up to 114 µM), inactives show at the highest dose activity change, negative = inhibition, most hits filed as inhibitors; AID 485364; purified TGR, DTNB reduction, TNB absorbance 405 nm; Q962Y6; actives 3% (n = 360,000); note: % is set by controls: 0 for no effect and ±100 for the full control effect; nearly all actives have a fitted effect of over 60% in size
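Kinetic colorimetric format: TGR-catalysed, NADPH-driven DTNB reduction monitored via TNB absorbance. Enzyme dispensed at 20 nM; compound exposure 15 min at room temperature before reaction start.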
Active calls of the source: *; ? = inconclusive; . = no result given; ! = not active in a repeat; [ ] = dose if it differs, or a comment. This is a sample that favours compounds with a hit; in the whole collection about 12% have one here. Unless noted, calls come from the whole dose curve; as a rule, active = well fitted curve in the direction sought with a large enough effect; inconclusive = small, poorly fitted or top-dose-only effect, or another doubt; inactive = no such curve, though single readings can be large; an effect the other way counts as inactive or inconclusive. Potency is the fitted concentration of half-maximal effect.

SMILES | Pf growth 96h | SARS PLP yeast | Pf growth 48h | Sm TGR block
CCN(CC(=O)Nc1ccc(NC(C)=O)cc1)C(=O)C1COc2ccccc2O1 (configuration not stated) | 37% | -10% | -13% | 0%
O=C(Nc1ccccc1)c1ccc(N2CCN(c3ccccn3)CC2)c(S(=O)(=O)N2CCOCC2)c1 | 3.7µM* | -2% | . | 1%
COc1ccccc1Nc1nc(N)nc(CN2CCN(Cc3ccccc3)CC2)n1 | ? | -2% | ? | ?
O=C(Nc1ccc(Cl)cc1)[C@@H]1[C@@H]2C(=O)N(c3ccc(Cl)cc3)C(=O)[C@@H]2[C@H]2C=CC=NN21 | . | 1% | ? | 50µM*
CCOc1ccccc1N(CC(=O)Nc1ccc2c(c1)OCO2)S(C)(=O)=O | -3% | 6% | 4% | -1%
Cc1ccc(-n2nnnc2C(Cl)(Cl)c2nnnn2-c2ccc(C)cc2)cc1 | ? | -37% | -19% | 18µM*
COc1ccccc1OCC#CCN1CCOCC1 | ? | -1% | 48%[5.75 µM] | 11µM*
O=C1N=C(N2CCOCC2)S/C1=C/c1cccs1 | 12µM* | 2% | -26% | -18%
O=C(CCC1CCCN(C(=O)COc2ccccc2)C1)N1CCN(c2ccccn2)CC1 (configuration not stated) | 0% | -2% | 10µM* | 27%
CC(C)c1nc(SCC(=O)Nc2ccc(C(=O)O)cc2)c2c3c(sc2n1)CCCC3 | -6% | -18% | 10% | ?
CCN(CC)CCOC(=O)c1ccc(NC(=O)CCNC(=O)Cn2ccc3ccccc3c2=O)cc1 | 12µM* | -3% | -2% | -5%
Brc1ccc(-c2nc3ncccn3c2Nc2ccc3c(c2)OCCO3)o1 | 24% | 10% | . | -27%
Cc1ccc(O)c(C(=O)c2cc(C#N)c(=O)n(C(C)c3ccccc3)c2)c1 (configuration not stated) | 5.9µM* | 0% | 3.3µM* | -10%
CC1=C(C(=O)OCCCCCl)C(c2cc3c(cc2Br)OCO3)NC(=O)N1 (configuration not stated) | ? | -3% | -50% | -19%
Cc1nnc(SCC2=C(C(=O)O)N3C(=O)C(NC(=O)COc4ccc(F)cc4)C3SC2)s1 (configuration not stated) | ? | 3% | -15% | 14µM*
COc1ccc(CNCCc2ccc(Cl)cc2Cl)cc1 | 5.9µM* | -1% | 7% | -6%
Clc1ccc(-c2nc3ccccc3nc2-c2ccccc2)cc1 | 2% | -36% | 8% | -4%
COc1ccc(-n2ncc3c(NCc4ccco4)ncnc32)cc1 | 262% | 2% | 87% | 50µM*
COc1ccccc1CNC(=O)CN1C(=O)CCc2cc(S(=O)(=O)N3CCOCC3)ccc21 | . | . | . | -1%
O=C(CN1C(=O)NC2(CCCCCC2)C1=O)c1ccc(Cl)s1 | 2% | 0% | ? | ?
Cc1ccc(N2C(=O)c3ccc(C(=O)N4CCN(c5ccccc5F)CC4)cc3C2=O)cc1 | 9.3µM* | 14% | 5% | -3%
O=[N+]([O-])c1ccc(C[n+]2ccccc2)cc1 | ? | -2% | ? | -7%
CC(=O)c1c(C)[nH]c(C(=O)OCC(=O)NCCCc2ccccc2)c1C | 9.3µM* | 2% | ? | -6%
O=C(CSc1ncccn1)N1CCN(Cc2ccccc2)CC1 | 15% | -8% | 30% | 0%
CC(=O)Nc1ccccc1C | 47% | -10% | 22% | -2%
SMILES | Pf growth 96h | SARS PLP yeast | Pf growth 48h | Sm TGR block
COc1ccc(Cl)cc1NC(=O)c1cnc2sc(N3CCOCC3)nn2c1=O | . | . | . | -8%
O=S(=O)(NCC(c1cccnc1)N1CCN(c2ccccc2)CC1)c1cc(F)ccc1F (configuration not stated) | 2% | -11% | 10µM* | ?
O=C(CSc1ccc(Cl)cc1)Nc1ccc(NC(=O)c2ccco2)cc1 | 37% | 2% | 16% | 6%
CC(C)OCCCNC(=O)c1ccc(NS(C)(=O)=O)cc1 | 10µM* | 5% | -5% | 4%
CCOc1ccc(C(=O)Nc2ccc(CN3CCOCC3)cc2)cc1Br | 6% | -7% | -11% | -1%
COc1cc(OC)c(OC)cc1CNC(C)C(O)c1ccccc1 (configuration not stated) | -19% | 0% | -14% | 1%
Cc1oc(-c2ccccc2F)nc1CS(=O)CC(=O)NCc1ccccc1 (configuration not stated) | 36% | ? | 4% | -20%
O=C(O)/C=C/C(=O)Nc1ccc(C2(c3ccc(NC(=O)/C=C/C(=O)O)cc3)c3ccccc3-c3ccccc32)cc1 | 28% | -3% | ? | ?
COc1ccc(F)cc1S(=O)(=O)NCCc1sc2nc(-c3ccc(F)cc3)nn2c1C | . | . | . | -7%
COc1ccc(C(=O)Oc2cc(C)c(CN3CCOCC3)cc2C)cc1OC | 18% | 0% | ? | 40µM*
CN(C)c1ccc(-c2nnn(CC(=O)N3c4ccccc4CCc4ccccc43)n2)cc1 | -25% | -8% | 2.1µM* | -11%
O=C(NCc1ccco1)C(Cc1ccccc1)N1C(=O)C2C3C=CC(C3)C2C1=O (configuration not stated) | ? | 4% | 2% | 22µM*
COc1ccc(CCn2nnnc2C(C(C)C)N2CCN(c3ncccn3)CC2)cc1OC (configuration not stated) | ? | 6% | 9.3µM* | 7%
OCCN1CCN(CC/C=C2/c3ccccc3Sc3ccc(C(F)(F)F)cc32)CC1 | 8.3µM*! | . | 6.6µM* | ?
CCOc1ccccc1NC(=O)c1ccc2c(Cl)c3c(nc2c1)CCCC3 | . | . | . | 9%
Cc1nn(-c2ccc(N3CCOCC3)nn2)c(C)c1CCC(=O)Nc1ccc(F)cc1F | . | . | . | 7%
N#Cc1ccccc1OCC(=O)NCC1(N2CCCCC2)CCCCC1 | -3% | -3% | 3.3µM* | 6%
O=C(c1ccc2c(c1)OCO2)C1CCCN(Cc2ccc(OC(F)F)cc2)C1 (configuration not stated) | 10µM* | -4% | 25% | 4%
CC[N+](CC)(CC#Cc1ccccc1)CC(=O)c1ccc(Cl)cc1 | ? | 8% | ? | -16%
Cc1nn(-c2ccccc2)c(OC(=O)C(C)C)c1Sc1ccc(Cl)cc1 | . | . | . | -5%
Cc1cc(-c2csc(NC(=O)c3ccc(S(=O)(=O)N(C)C)cc3)n2)c(C)n1-c1ccccc1 | 10µM* | 9% | ? | -14%
Cc1ccc(-n2nnnc2SCC(=O)N2CC(=O)Nc3ccccc32)cc1 | . | -16% | ? | 45µM*
O=C(NCCc1ccc(Cl)cc1)C(=O)NCC(c1cccs1)S(=O)(=O)c1cccs1 (configuration not stated) | . | . | . | 25µM*
Cc1c(Cl)cccc1NC(=O)C(=O)NCC(c1cccnc1)N1CCN(c2ccccc2)CC1 (configuration not stated) | . | . | . | -5%
Cc1ccc(-c2nc(C(=O)NCCCN(C)C)cc3c2[nH]c2ccccc23)cc1 | 9.3µM* | -3% | 6.6µM* | -4%
Cc1cccc(C)c1NC(=O)CSc1nc2ccccc2c(=O)[nH]1 | 0.41µM* | 1% | 0% | -21%
OC(CNC1CCCCCC1)COc1cccc2ccccc12 (configuration not stated) | 2.1µM* | 0% | 1.7µM* | -28%
